PubChem BioAssay (EPA / NIEHS)
Active and inactive are the calls of the source. The calls were made as follows: active = hit-call score of the fitted dose curve at least 0.9, where 1 is the maximum; inactive = score below 0.9.

Legend:
[1] = APR_HepG2_P-H2AX_72hr: Apredica 72-hour HepG2 Assay for H2AX Phosphorylation (AID 2282916); settings: imaging, actives raise or lower the signal;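 also: phospho-histone H2A.x immunostain intensity per cell marking DNA damage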
Summary of the method: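 Following 72 hr treatment with 0.39–200 uM compound, HepG2 cells were formaldehyde-fixed, permeabilized and stained for phospho-H2A.x; signal was measured by high-content imaging and fitted bidirectionally against DMSO controls.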

[2] = APR_HepG2_MitoMembPot_72hr: Apredica 72-hour HepG2 Assay for Mitochondrial Membrane Potential (AID 2282917); settings: imaging, actives raise or lower the signal
Summary of the method: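 Membrane potential read by MitoTracker Red CMXRos (250 nM, 30 min, pre-fixation) fluorescence imaging of HepG2 after 72 hr exposure. Ten concentrations, 0.39–200 uM, duplicate wells, 0.5% DMSO; fitted in both directions against DMSO baseline.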

[3] = APR_HepG2_MitoticArrest_72hr: Apredica 72-hour HepG2 Assay for Mitotic Arrest (AID 2282918); settings: high-content imaging, actives raise or lower the signal
Summary of the method: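 HepG2, 72 hr exposure, 0.39–200 uM in duplicate, 0.5% v/v DMSO final. Formaldehyde-fixed, Triton-permeabilized, anti-phospho-histone H3/FITC plus Hoechst. ArrayScan imaging at 20x; curves fit bidirectionally against DMSO baseline.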

[4] = APR_HepG2_MicrotubuleCSK_72hr: Apredica 72-hour HepG2 Assay for Microtubule CSK Stabilty (AID 2282919); settings: HepG2 microtubule cytoskeleton, high-content imaging, actives raise or lower the signal
Summary of the method: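 Read-out is tubulin fluorescence intensity from high-content imaging of HepG2 cells, with nuclei identified by Hoechst 33342. Treatment lasts 72 h at 0.39–200 uM, and curves are fitted bidirectionally against the DMSO negative control.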

[5] = APR_HepG2_P-H2AX_24hr: Apredica 24-hour HepG2 Assay for H2AX Phosphorylation (AID 2282920); settings: high-content imaging, actives raise or lower the signal
Summary of the method: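 HCS fluorescence imaging of phospho-H2A.x immunostain (with Hoechst 33342 nuclear counterstain) in HepG2 after 24 hr compound exposure; 10 concentrations, 0.39–200 uM, duplicate wells, 0.5% v/v DMSO. Gain or loss of signal fitted relative to DMSO baseline.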

[6] = APR_HepG2_StressKinase_72hr: Apredica 72-hour HepG2 Assay for Stress Kinase (AID 2282921); settings: HepG2 stress kinase (phospho-c-Jun) imaging, actives raise or lower the signal
Summary of the method: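 Fluorescence intensity of Cy3-tagged anti-phospho-c-Jun antibody, quantified per cell from Hoechst-defined nuclei across six images per well, served as the read-out following 72 h exposure (0.39–200 uM, 0.5% v/v DMSO).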

[7] = APR_HepG2_StressKinase_24hr: Apredica 24-hour HepG2 Assay for Stress Kinase (AID 2282922); settings: HepG2 stress kinase (phospho-c-Jun) imaging, actives raise or lower the signal
Summary of the method: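 HepG2, 24 hr dosing, 0.39–200 uM in duplicate, 0.5% DMSO; formaldehyde fix (3.7%), 0.5% Triton X-100; anti-phospho-c-Jun + Cy3 secondary, Hoechst counterstain; ArrayScan imaging; bidirectional curve fit vs DMSO baseline.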

[8] = APR_HepG2_p53Act_72hr: Apredica 72-hour HepG2 Assay for p53 Activation (AID 2282923); settings: high-content imaging, actives raise or lower the signal;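 also: average cellular p53 protein immunofluorescence intensity in HepG2 cells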
Summary of the method: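 HepG2 monolayers receive test compounds in duplicate at ten concentrations (0.39 through 200 uM) for 72 hr. They are then formaldehyde-fixed, antibody-labelled for p53, Hoechst-stained and imaged, with activity fitted bidirectionally versus DMSO.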

[9] = APR_HepG2_MitoMass_72hr: Apredica 72-hour HepG2 Assay for Mitochondrial Mass (AID 2282924); settings: high-content imaging, actives raise or lower the signal;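 also: MitoTracker Red CMXRos stain intensity per cell imaged as mitochondrial mass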
Summary of the method: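 HepG2, 72 hr cmpd, 10 conc 0.39–200 uM in dup, DMSO 0.5% v/v. MitoTracker Red CMXRos 250 nM 30 min pre-fix; formaldehyde 3.7% fix 30 min RT. HCS imaging, gain/loss fit vs DMSO.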

[10] = APR_HepG2_NuclearSize_72hr: Apredica 72-hour HepG2 Assay for Nuclear Size (AID 2282925); settings: high-content imaging, actives raise or lower the signal
Summary of the method: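 HepG2; cpd 0.39–200 uM, 10 conc, duplicate; 72 h; DMSO 0.5% v/v; fix 3.7% formaldehyde 30 min RT; Triton permeabilization; Hoechst 2 ug/mL; HCS imaging 20x; nuclear diameter; gain/loss fit vs DMSO.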

[11] = target: CCAAT/enhancer-binding protein beta (Homo sapiens) (UniProt P17676); assay: ATG_C_EBP_CIS: Attagene CIS-FACTORIAL HepG2 Assay for human CCAAT/Enhancer Binding Protein (C/EBP) beta (AID 2282927); settings: HepG2 Attagene cis-factorial transcription factor reporter; actives raise or lower the signal
Summary of the method: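 Changes in reporter mRNA, rather than exogenous chimeric receptor activity, reflect native C/EBP signalling in transfected HepG2 cells dosed for 24 h; transcripts are detected by RT-PCR and capillary electrophoresis.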

[12] = ATG_CMV_CIS: Attagene CIS-FACTORIAL HepG2 Assay for human CMV (Internal Marker) (AID 2282928); settings: HepG2 CMV promoter reporter, transcription factor profiling; actives raise or lower the signal;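 also: endpoint acts as a background internal control marker rather than a target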
Summary of the method: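 CMV internal-marker background readout in transiently transfected HepG2 cells bearing cis-regulated reporter units. Reporter mRNA is measured 24 h after dosing by RT-PCR and capillary electrophoresis, with bidirectional fitting against DMSO.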

[13] = ATG_DR4_LXR_CIS: Attagene CIS-FACTORIAL HepG2 Assay for human Liver X Receptor (LXR), DR4 submotif (AID 2282929); settings: HepG2 Attagene DR4 cis-reporter, mRNA transcription; actives raise or lower the signal
Summary of the method: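 Measures endogenous transcription factor activity via a DR4-driven reporter transcript in human HepG2 cells. Compounds incubated 24 h; mRNA quantified by RT-PCR and capillary electrophoresis, analysed as gain or loss of signal versus DMSO.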

[14] = target: Aryl hydrocarbon receptor (Homo sapiens) (UniProt P35869); assay: ATG_Ahr_CIS: Attagene CIS-FACTORIAL HepG2 Assay for human Aryl Hydrocarbon Receptor (Ahr) (AID 2282930); settings: HepG2 AhR cis-factorial reporter transcription; actives raise or lower the signal
Summary of the method: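 HepG2, transient MRTU (cis) transfection, 24 h exposure. RNA → cDNA → PCR → 6-FAM primer extension → HpaI 2 h 37 C → CE. Fit: bidirectional, DMSO baseline.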

[15] = ATG_AP_2_CIS: Attagene CIS-FACTORIAL HepG2 Assay for human Activator Protein 2 (AP-2) (AID 2282932); settings: HepG2 AP-2 cis-reporter, Attagene transcription factor profiling; actives raise or lower the signal
Summary of the method: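 Step one: transient transfection of HepG2 with reporter transcription units. Step two: 24 h chemical exposure. Step three: RNA extraction, RT-PCR, labelled fragment analysis by capillary electrophoresis; DMSO serves as baseline.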

[16] = ATG_BRE_CIS: Attagene CIS-FACTORIAL HepG2 Assay for human Bone Morphogenetic Protein (BMP) Response Element (BRE) (AID 2282933); settings: HepG2 BMP response element reporter, Attagene transcription factor profiling; actives raise or lower the signal
Summary of the method: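 After a 24 h chemical treatment, transiently transfected HepG2 cells were lysed for RNA; reporter transcripts were quantified by fluorescent RT-PCR and capillary electrophoresis, normalised to DMSO.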

[17] = target: Retinoic acid receptor alpha (Homo sapiens) (UniProt P10276); assay: ATG_DR5_RAR_CIS: Attagene CIS-FACTORIAL HepG2 Assay for human Retinoic Acid Receptor Alpha (RARE), DR5 submotif (AID 2282934); settings: HepG2 Attagene cis-factorial RARE DR5 reporter, mRNA; actives raise or lower the signal;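 as to AC50: reporter responds to endogenous RAR alpha beta and gamma in HepG2 not RARA alone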
Summary of the method: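 HepG2, transient cis-reporter transfection, 24 h exposure. mRNA readout: RT-PCR, FAM label, HpaI cut, capillary electrophoresis. DMSO baseline, gain/loss fitting.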

[18] = target: Transcription factor E2F1 (Homo sapiens) (UniProt Q01094); assay: ATG_E2F_CIS: Attagene CIS-FACTORIAL HepG2 Assay for human E2F Transcription Factor 1 (AID 2282935); settings: HepG2 Attagene cis-reporter, E2F reporter RNA transcripts; actives raise or lower the signal
Summary of the method: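 Total RNA from 24 h-treated, reporter-transfected HepG2 cells undergoes DNase I treatment, oligo(dT) reverse transcription, PCR and 6-FAM primer extension before capillary electrophoresis.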

[19] = ATG_CRE_CIS: Attagene CIS-FACTORIAL HepG2 Assay for human cAMP Responsive Element (CRE) binding protein 3 (AID 2282926); settings: HepG2 CRE cis-reporter, Attagene multiplexed mRNA; actives raise or lower the signal
Summary of the method: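 Endogenous CRE-binding activity in HepG2 is reported through a cis-regulated transfected reporter. Following a day of exposure, mRNA levels are determined by reverse transcription PCR and fluorescent fragment analysis; fits run in both directions versus DMSO.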

[20] = ATG_AP_1_CIS: Attagene CIS-FACTORIAL HepG2 Assay for human Activator Protein 1 (AP-1) (AID 2282931); settings: HepG2 Attagene cis-factorial AP-1 reporter mRNA; actives raise or lower the signal
Summary of the method: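 Bidirectional concentration-response fitting against DMSO controls. Underlying signal: reporter mRNA from cis-promoter constructs in transiently transfected HepG2, measured after 24 h by RT-PCR and capillary electrophoresis.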

Transcription factor E2F1 (Homo sapiens), sequence (Q01094 whole entry, looked up): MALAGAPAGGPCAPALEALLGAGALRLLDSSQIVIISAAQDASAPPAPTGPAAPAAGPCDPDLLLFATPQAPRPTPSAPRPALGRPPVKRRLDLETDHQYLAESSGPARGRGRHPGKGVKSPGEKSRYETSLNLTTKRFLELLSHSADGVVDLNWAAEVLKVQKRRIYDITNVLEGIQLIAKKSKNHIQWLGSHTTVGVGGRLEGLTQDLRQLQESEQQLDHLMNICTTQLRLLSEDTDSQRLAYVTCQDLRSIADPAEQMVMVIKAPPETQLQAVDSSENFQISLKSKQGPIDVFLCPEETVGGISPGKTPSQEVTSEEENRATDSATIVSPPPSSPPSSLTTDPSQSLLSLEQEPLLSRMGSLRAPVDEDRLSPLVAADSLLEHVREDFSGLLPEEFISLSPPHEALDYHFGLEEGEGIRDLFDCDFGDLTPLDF
CCAAT/enhancer-binding protein beta (Homo sapiens), sequence (P17676 whole entry, looked up): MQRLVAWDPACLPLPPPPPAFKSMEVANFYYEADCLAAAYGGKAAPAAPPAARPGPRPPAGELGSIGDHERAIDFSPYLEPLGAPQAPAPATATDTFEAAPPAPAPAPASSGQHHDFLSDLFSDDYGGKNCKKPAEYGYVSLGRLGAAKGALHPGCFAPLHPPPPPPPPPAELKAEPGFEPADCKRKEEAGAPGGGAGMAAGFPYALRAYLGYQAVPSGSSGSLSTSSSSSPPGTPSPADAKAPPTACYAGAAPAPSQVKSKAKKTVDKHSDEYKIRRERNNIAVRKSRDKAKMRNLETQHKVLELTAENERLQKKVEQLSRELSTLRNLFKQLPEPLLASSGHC
Retinoic acid receptor alpha (Homo sapiens), sequence (P10276 whole entry, looked up): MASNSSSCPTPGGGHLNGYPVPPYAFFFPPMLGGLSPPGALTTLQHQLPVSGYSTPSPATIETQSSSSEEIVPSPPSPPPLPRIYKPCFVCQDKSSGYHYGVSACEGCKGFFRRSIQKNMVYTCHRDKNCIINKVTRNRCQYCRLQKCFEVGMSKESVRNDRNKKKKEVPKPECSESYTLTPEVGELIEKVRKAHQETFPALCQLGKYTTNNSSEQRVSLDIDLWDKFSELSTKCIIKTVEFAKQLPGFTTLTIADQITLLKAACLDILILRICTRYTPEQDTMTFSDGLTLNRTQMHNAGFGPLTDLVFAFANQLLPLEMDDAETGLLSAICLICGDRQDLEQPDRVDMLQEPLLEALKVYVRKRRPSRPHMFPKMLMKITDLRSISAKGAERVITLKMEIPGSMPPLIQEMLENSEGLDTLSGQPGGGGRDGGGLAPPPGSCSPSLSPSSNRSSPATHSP
Aryl hydrocarbon receptor (Homo sapiens), sequence (P35869 whole entry, looked up): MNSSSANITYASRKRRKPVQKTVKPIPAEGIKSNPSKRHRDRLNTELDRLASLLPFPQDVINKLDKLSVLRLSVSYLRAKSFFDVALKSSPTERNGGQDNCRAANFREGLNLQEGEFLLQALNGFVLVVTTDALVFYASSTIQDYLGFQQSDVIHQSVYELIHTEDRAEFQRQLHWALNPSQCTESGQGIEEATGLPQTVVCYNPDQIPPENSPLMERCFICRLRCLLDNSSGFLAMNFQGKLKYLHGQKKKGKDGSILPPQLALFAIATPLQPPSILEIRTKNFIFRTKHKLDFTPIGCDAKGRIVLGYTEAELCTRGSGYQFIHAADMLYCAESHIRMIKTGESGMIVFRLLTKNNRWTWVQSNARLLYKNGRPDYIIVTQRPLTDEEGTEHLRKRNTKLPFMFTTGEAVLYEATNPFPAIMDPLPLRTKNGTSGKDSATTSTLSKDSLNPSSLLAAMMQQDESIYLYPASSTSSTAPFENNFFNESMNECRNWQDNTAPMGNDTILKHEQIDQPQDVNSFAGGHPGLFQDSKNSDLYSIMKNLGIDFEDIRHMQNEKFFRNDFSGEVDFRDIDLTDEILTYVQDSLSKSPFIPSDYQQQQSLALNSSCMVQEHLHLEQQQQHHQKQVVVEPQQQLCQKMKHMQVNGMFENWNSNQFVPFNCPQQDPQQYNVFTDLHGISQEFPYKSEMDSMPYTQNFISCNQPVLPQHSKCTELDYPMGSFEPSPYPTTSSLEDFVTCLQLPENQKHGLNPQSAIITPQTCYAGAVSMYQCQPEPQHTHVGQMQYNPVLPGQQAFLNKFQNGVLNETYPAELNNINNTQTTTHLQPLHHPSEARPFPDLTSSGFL

O=C(NC(=O)c1cc(F)c(F)cc1Cl)Nc1cc(F)ccc1N1CCC(C(=O)O)CC1
outcome [1]: inactive
outcome [2]: inactive
outcome [3]: inactive
outcome [4]: inactive
outcome [5]: inactive
outcome [6]: inactive
outcome [7]: inactive
outcome [8]: inactive
outcome [9]: inactive
outcome [10]: inactive
outcome [11]: inactive
outcome [12]: inactive
outcome [13]: inactive
outcome [14]: inactive
outcome [15]: inactive
outcome [16]: inactive
AC50 [17]: 4.16 µM (active)
outcome [18]: inactive

O=C(NC(=O)c1c(F)cccc1F)Nc1cc(Cl)c(OC(F)(F)C(F)F)c(Cl)c1
outcome [1]: inactive
outcome [2]: inactive
AC50 [3]: 16.9 µM (active)
outcome [4]: inactive
outcome [5]: inactive
outcome [6]: inactive
outcome [7]: inactive
AC50 [8]: 6.27 µM (active)
outcome [9]: inactive
outcome [10]: inactive
outcome [19]: inactive
outcome [11]: inactive
outcome [12]: inactive
outcome [13]: inactive
outcome [14]: inactive
outcome [15]: inactive
outcome [16]: inactive
outcome [17]: inactive
outcome [18]: inactive

COc1ccc(O)c(C(C)(C)C)c1
outcome [1]: inactive
outcome [2]: inactive
outcome [3]: inactive
outcome [4]: inactive
outcome [5]: inactive
outcome [6]: inactive
outcome [7]: inactive
outcome [8]: inactive
outcome [9]: inactive
AC50 [19]: 100 µM (active)
AC50 [11]: 100 µM (active)
AC50 [12]: 83.1 µM (active)
outcome [13]: inactive
outcome [14]: inactive
AC50 [20]: 55.5 µM (active)
outcome [15]: inactive
outcome [16]: inactive
outcome [17]: inactive
outcome [18]: inactive

CCCCCCOC(=O)c1ccccc1C(=O)OCCCCCC
outcome [1]: inactive
outcome [2]: inactive
outcome [3]: inactive
AC50 [4]: 102 µM (active)
outcome [5]: inactive
outcome [6]: inactive
outcome [7]: inactive
outcome [8]: inactive
outcome [9]: inactive
outcome [10]: inactive
outcome [19]: inactive
outcome [11]: inactive
outcome [12]: inactive
outcome [13]: inactive
outcome [14]: inactive
AC50 [20]: 45.3 µM (active)
outcome [15]: inactive
outcome [16]: inactive
outcome [17]: inactive
outcome [18]: inactive

Cc1cc(O)ccc1Cl
outcome [1]: inactive
outcome [2]: inactive
outcome [3]: inactive
outcome [4]: inactive
outcome [5]: inactive
outcome [6]: inactive
outcome [7]: inactive
outcome [8]: inactive
outcome [9]: inactive
outcome [19]: inactive
outcome [11]: inactive
outcome [12]: inactive
outcome [13]: inactive
outcome [14]: inactive
outcome [20]: inactive
outcome [15]: inactive
outcome [16]: inactive
outcome [17]: inactive
outcome [18]: inactive

ClC1=C(Cl)[C@]2(Cl)[C@@H]3[C@@H]4C[C@@H]([C@H]5O[C@@H]45)[C@@H]3[C@@]1(Cl)C2(Cl)Cl
AC50 [1]: 41 µM (active)
outcome [2]: inactive
AC50 [3]: 32.6 µM (active)
outcome [4]: inactive
outcome [5]: inactive
outcome [6]: inactive
outcome [7]: inactive
outcome [8]: inactive
outcome [9]: inactive
outcome [10]: inactive
outcome [19]: inactive
outcome [11]: inactive
outcome [12]: inactive
AC50 [13]: 16.7 µM (active)
outcome [14]: inactive
outcome [15]: inactive
outcome [16]: inactive
AC50 [17]: 0.571 µM (active)
outcome [18]: inactive
